Data: PubChem BioAssay (NCATS)
Active and inactive are the calls of the source. The call rests on the fitted dose curve; in most records, active means well fitted curve in the direction sought with a large enough effect; inconclusive means small, poorly fitted or top-dose-only effect, or effect the other way, or another doubt; inactive means no such curve, though single readings can be large or run the other way.

experiment: Inducers of the Endoplasmic Reticulum Stress Response (ERSR) in human glioma: Validation (AID 504836); settings: human glioma cells, ER stress response reporter; series mostly up to 38.3 µM; activation: at the top concentration; further: 0% is about no effect
Procedure, shortened: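 Stably transfected U87-MG glioma cells carrying a GRP78-based luciferase sensor; 16 h compound incubation. Luminescence end-point read 10 min after Bright-Glo addition at room temperature.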

Row | SMILES | activation
1 | COc1ccccc1OCCNCC(O)COc1cccc2[nH]c3ccccc3c12 (configuration not stated) | -1.63% (inactive)
2 | CN1CCN(C2=Nc3ccccc3Oc3ccc(Cl)cc32)CC1 | -4.01% (inactive)
3 | COC(=O)C1=C(C)NC(C)=C(C(=O)OCCN(C)Cc2ccccc2)C1c1cccc([N+](=O)[O-])c1 (configuration not stated) | -4.69% (inactive)
4 | COc1cc(Cc2cnc(N)nc2N)cc(OC)c1OC | -3.01% (inactive)
5 | CN(Cc1cnc2nc(N)nc(N)c2n1)c1ccc(C(=O)N[C@@H](CCC(=O)O)C(=O)O)cc1 | -1.01% (inactive)
6 | CC(CN1c2ccccc2Sc2ccccc21)N(C)C (configuration not stated) | 0.728% (inactive)
7 | CSc1ccc2c(c1)N(CCC1CCCCN1C)c1ccccc1S2 (configuration not stated) | -2.55% (inactive)
8 | NS(=O)(=O)c1cc2c(cc1Cl)NC=NS2(=O)=O | 0.848% (inactive)
9 | C[C@]12CC[C@@H]3c4ccc(O)cc4C[C@@H](CCCCCCCCCS(=O)CCCC(F)(F)C(F)(F)F)[C@H]3[C@@H]1CC[C@@H]2O (some centres not stated) | -1.16% (inactive)
10 | COc1ccc(Cl)cc1C(=O)NCCc1ccc(S(=O)(=O)NC(=O)NC2CCCCC2)cc1 | -2.98% (inactive)
11 | NC(=O)c1cn(Cc2c(F)cccc2F)nn1 | -1.98% (inactive)
12 | COc1cc2nc(N3CCN(C(=O)C4CCCO4)CC3)nc(N)c2cc1OC (configuration not stated) | 1.66% (inactive)
13 | NC[C@H](O)c1ccc(O)c(O)c1 | -3.09% (inactive)
14 | CC(C)NCC(O)c1ccc(O)c(O)c1 (configuration not stated) | -4.35% (inactive)
15 | COC(=O)[C@H]1[C@H]2C[C@@H]3c4[nH]c5cc(OC)ccc5c4CCN3C[C@H]2C[C@@H](OC(=O)c2cc(OC)c(OC)c(OC)c2)[C@@H]1OC | -1.51% (inactive)
16 | CCC1(c2ccccc2)C(=O)NCNC1=O | -2.39% (inactive)
17 | Cn1ccc2cc3c(cc21)CCN3C(=O)Nc1cccnc1 | -3.19% (inactive)
